Measured values taken from ChEMBL document CHEMBL3988442, “University of Dundee, Small-Polar-MMV Screening Library” (2021).
The whole screen tested about 48,000 compounds, of which about 13,000 (27%) showed an effect of 50% or more. The list shows a part of the results.

test system: Wolbachia pipientis; assay: Anti-Wolbachia Cell-Based Screen; type: functional; design: scale not given: in the data most compounds retested in dose-response had high values; conditions: 5 µM

Row | SMILES | Percent Effect [%]
1 | COCCC(=O)N1CCCC1c1nccnc1Nc1ncccn1 (centres undefined) | 132.2
2 | CNC(=O)[C@H]1C[C@@H]2CN(C(=O)c3cnc(C)cn3)C[C@@H]2N1C | 18.09
3 | COc1nc2c(cc1C(=O)N1CC[C@H](CO)[C@@H](O)C1)CCC2 | 9.103
4 | COc1ccccc1OCc1cc(C(=O)N2CCN[C@H](C)C2)n[nH]1 | 8.163
5 | CN1CCN(Cc2cccnc2)C2(CCN(c3ncc(F)cn3)C2)C1=O.O=C(O)C(F)(F)F.O=C(O)C(F)(F)F (centres undefined) | -9.065
6 | Cc1cc(CN2CCN(C(=O)c3sccc3C3CC3)CC2)on1 | -1.767
7 | Cc1ncc(-c2ccnc(N3CCN(C)CC3)n2)c(-c2cccnc2)n1 | -5.726
8 | CC(=O)NCCCSC1CCN(c2c(F)cccc2F)C1=O (centres undefined) | 8.134
9 | CC(C)N1CCC2(CC1)CC(NS(C)(=O)=O)c1ccccc1O2.O=C(O)C(F)(F)F (centres undefined) | 107.1
10 | N#CCSCCCN1CCN(C(=O)c2ccc(Cl)cc2)CC1 | 23.02
11 | CCc1ccc2nc(C)cc(C(=O)NC3CCC(=O)N(C)C3)c2c1 (centres undefined) | -60.56
12 | O=C(NCCCN1CCOCC1)c1ccc(-c2ccccc2)[nH]c1=O | -4.893
13 | CSCCC(=O)N1CCN(CC(O)C(C)(C)C)CC1 (centres undefined) | -10.5
14 | COCc1ncn2c1CN(C(=O)c1cnc3ccccc3c1)CC2 | 79.69
15 | CC(C)c1ncc(CN2C[C@@H](CN3CCC(CO)CC3)[C@@H](CO)C2)cn1 | 1.413
16 | CC(=O)N1CCC(Cc2nccnc2-c2ccnn2C)CC1 | 105.5
17 | CCn1cc(CNCC(c2ccc(C)s2)N2CCOCC2)cn1 (centres undefined) | 13.07
18 | O=C(Cn1cc(Cl)cn1)NCCN1CCC(O)(c2ccc(F)cc2)CC1 | 66.04
19 | O=C(O)[C@]12CCCN(Cc3ccccn3)[C@@H]1CCN(c1cnccn1)C2 | -12.33
20 | CN(Cc1ccsc1)C(=O)C1CCC(=O)N(Cc2ccccn2)C1 (centres undefined) | 0.2635
21 | COc1cc(CCC(=O)N2CCC(c3cnccn3)CC2)on1 | 147.9
22 | Cc1nn(CC(=O)N2CCCN(c3cccnn3)CC2)c(C)c1Cl | 1.564

Row | SMILES | Percent Effect [%]
23 | COc1ccccc1N(C)Cc1nc2c(cnn2C)c(=O)[nH]1 | -7.278
24 | Cc1noc(C(C)C)c1C(=O)NCc1cc(F)cc(F)c1 | -8.359
25 | CN(C)C(=O)c1nc(-c2ccc(S(C)(=O)=O)cc2)c2ccccn12 | 94.54
26 | CCc1cc(N(C)Cc2noc(C(C)C)n2)nc(N2CCOCC2)n1 | -7.429
27 | COc1ccccc1C(C)N1CCN(S(=O)(=O)N(C)C)CC1 (centres undefined) | -4.471
28 | Cc1ccc(Oc2ncccc2CNC(=O)NC2CCCCC2)cn1 | -14.6
29 | Cc1ccc(N2CC3(CCN(C(=O)c4ccoc4)C3)C2)nn1 | 11.71
30 | CS(=O)(=O)NCCCn1ccc2ccccc21 | 3.407
31 | CCc1ncc(C(=O)N2CCCC(c3nccn3CCOC)C2)cn1 (centres undefined) | -9.089
32 | Cc1cnc(C(=O)Nc2cc(F)ccc2OCC2CCCO2)cn1 (centres undefined) | -2.263
33 | CN(Cc1c(F)cccc1Cl)C(=O)c1cnn(CCN2CCOCC2)c1 | -8.866
34 | CN1CCCCC1Cc1nc(Cc2cccc(F)c2)no1 (centres undefined) | 9.056
35 | Cc1ccc(Cl)c(CN2CCN(C)C(C(=O)O)C2)c1F (centres undefined) | 102.6
36 | CNC(=O)c1cc(NC(=O)NCC2CCS(=O)(=O)C2)ccc1OC (centres undefined) | -3.737
37 | N#Cc1ccc(C(=O)N2CCC(Oc3ccc(C#N)cn3)CC2)cc1 | -11.6
38 | Cc1[nH]ccc1C(=O)N1CCC2(CC1)c1nc[nH]c1CCN2S(C)(=O)=O | -18.24
39 | Cc1noc(C2CCN(C(=O)c3cc(Cl)c(Cl)n3C)CC2)n1 | -8.55
40 | CCCc1nnc(NC(=O)N2CCCC(NC(C)=O)C2)s1 (centres undefined) | -6.221
41 | CN1CCCN(C(=O)c2cc(CN(C)CCc3ccccc3)on2)CC1 | -31.64
42 | Cc1occc1C(=O)N1CC[C@H]2C[C@@H](c3nnc(C4CC4)o3)O[C@@H]2C1 | 109
43 | O=C(O)C(F)(F)F.O=C1CCCN1Cc1nnc2n1CCN(Cc1ccco1)CC2 | 95.89
44 | Cc1nn(C2CCCCC2)c2nc(C(C)(C)CN3CCOCC3)[nH]c12 | 104.5

Row | SMILES | Percent Effect [%]
45 | CC(=O)N1CCN(Cc2cccs2)CC2(CC(=O)N(C)C2)C1.O=C(O)C(F)(F)F (centres undefined) | 101.6
46 | Cn1cc(-c2nc(C3CCN(S(C)(=O)=O)CC3)cc3c2ncn3C)cn1 | 6.413
47 | Cc1cc(CN2CC[C@H]3C[C@H](C(=O)Nc4cccnc4C)O[C@@H]3C2)no1.O=C(O)C(F)(F)F.O=C(O)C(F)(F)F | 0
48 | O=S(=O)(Cc1ccccc1F)NCCCN1CCCCC1 | -1.108
49 | Cc1cccc2c1nc1n2[C@@H](CNC(=O)c2cncnc2)COC1 | -4.11
50 | O=C(O)c1cc2c(nc1O)CC(c1cccc(Cl)c1)CC2=O (centres undefined) | 8.981
51 | CN1C(=O)C(c2cccnc2)CC12CCN(C(=O)c1ccc[nH]1)CC2 (centres undefined) | -0.8841
52 | O=C(Cc1cccs1)NC1(C(=O)NCC2CC2)CCCC1 | 4.522
53 | CN(Cc1cccs1)c1nc2c(cnn2C(C)(C)C)c(=O)[nH]1 | -5.539
54 | CSC(C)CC(=O)N1CCC(n2ccnn2)CC1 (centres undefined) | 6.562
55 | Cc1ccnc(C(NC(=O)c2oc(C)nc2C)C2CC2)n1 (centres undefined) | -17.11
56 | O=S(=O)(c1ccccc1)N1CCCCC1c1cc[nH]n1 (centres undefined) | 7.34
57 | Cc1cnc(C)c(N2CCN(CC3CCCO3)CC2)n1 (centres undefined) | 94.75
58 | O=C1CCc2ccccc2N1CCCn1cnnn1 | -8.538
59 | CC(CCN1CCCn2nc(CNS(C)(=O)=O)cc2C1)c1ccccc1 (centres undefined) | 111.7
60 | O=C(N[C@@H]1CN(c2ncccn2)C[C@@H]2CCCO[C@@H]21)c1cccnc1.O=C(O)C(F)(F)F.O=C(O)C(F)(F)F | -5.975
61 | COc1cccc(CNc2cc(C)nc(-c3ccncc3)n2)c1O | -14.65
62 | CS(=O)(=O)N1CCN(C(=O)c2cnn3c2OCCC3)CC1 | 124.7
63 | CCN(CC1CCOC1)C(=O)Nc1ccc(OC)nc1 (centres undefined) | 9.48
64 | CSc1cccc(NC(=O)N2CCCC(CNC(=O)c3ccco3)C2)c1 (centres undefined) | -2.877
65 | CC(C)(C)NC(=O)NCc1cnn2ccccc12 | -7.455
66 | CCN(C(=O)c1ccccc1I)C1CC(=O)NC1=O (centres undefined) | 4.049

Row | SMILES | Percent Effect [%]
67 | COc1ccc2cc(CN(C)CCN3CCCCC3=O)c(=O)[nH]c2c1 | 1.998
68 | c1cnnc(NCC2CN(Cc3cccc4c3OCCO4)CCO2)c1 (centres undefined) | 4.711
69 | CCC(CC)N(C)S(=O)(=O)c1ccc(CCNC(C)=O)s1 | -16.74
70 | CC(C)CCN1CC2(CCN(C3CCCOC3)CC2)OC1=O (centres undefined) | 10.38
71 | COCCN(Cc1ccccc1C)c1nc(C)nc2oc(C)nc12 | 9.543
72 | Cc1ccc(C(=O)N2CCN(Cc3nc(C(C)C)no3)CC2)c(=O)[nH]1 | -11.93
73 | CCCS(=O)(=O)NC(=O)c1ccc(CC)o1 | -1.389
74 | Cn1ncc2c(=O)[nH]c(CN(Cc3ccco3)C3CC3)nc21 | 87.32
75 | CCSc1cc(C(=O)N(CC(F)F)C(C)C)ccn1 | -6.776
76 | CC(C)CCC(=O)N1CCC(c2nnc(CN(C)CCO)n2C)CC1 | -15.68
77 | CC(C)(C(=O)N1CCC(CS(N)(=O)=O)CC1)c1ccccc1F | -25.38
78 | CCc1n[nH]c(C2CN(C(=O)c3ccsc3)CCO2)n1 (centres undefined) | -7.314
79 | CN1CCCC1c1cc2cccnc2n1Cc1ccc(F)cc1.Cl (centres undefined) | 120.9
80 | O=C(c1ccc(-c2nc[nH]n2)cc1)N1CC[C@H](CO)[C@@H](O)C1 | 11.14
81 | CC(=O)N1CC(C(=O)Nc2cccc(OC(F)F)c2)C1 | 13.11
82 | CC(C)NC(=O)CC1COC2(CCN(Cc3ccsc3)CC2)C1.O=C(O)C(F)(F)F (centres undefined) | 89.57
83 | CCc1ccccc1OCCN1CCC(NS(C)(=O)=O)CC1 | 2.392
84 | N#Cc1ccc(CNCC2CCN(CCO)CC2)cc1 | -8.382
85 | COc1ccc(F)cc1C(C)NC(=O)Nc1nncs1 (centres undefined) | 5.791
86 | O=C1CNc2ncnc(Nc3cnn(Cc4ccccc4)c3)c2N1 | 115.8
87 | CN(C)Cc1cnc(C2CCN(C(=O)c3cccc(F)c3)C2)[nH]1 (centres undefined) | 98.09
88 | Cc1noc(C)c1CSCc1nc(N)c2ccccc2n1 | -9.423

Row | SMILES | Percent Effect [%]
89 | O=C1CC(c2ccsc2)c2snc(C(=O)O)c2N1 (centres undefined) | -3.117
90 | CCn1c(C)nnc1SCCNC(=O)c1cnc(C(C)(C)C)nc1O | -1.576
91 | Cc1ccc(NCc2ccco2)cc1N1CCOC1=O | -6.269
92 | COc1cc(NC2CCCN(c3ncccn3)C2)cc(OC)c1 (centres undefined) | 107.2
93 | CC(C)c1ccc(C(CN)N2CCc3sccc3C2)cc1 (centres undefined) | 134.3
94 | COc1ccc(C(=O)N2C[C@@H](C(=O)O)[C@H](c3ccccc3C)C2)c(O)c1 | -2.704
95 | CCc1nc(C2CCCN(C(=O)c3c[nH]c(C(C)C)n3)C2)no1 (centres undefined) | 7.02
96 | COCCNC(=O)CSCc1nc(O)c2cc(C(C)C)sc2n1 | -3.697
97 | CC(C)NC(=O)N1CCN(c2ccc(Cl)nn2)C(=O)C1 | 110.8
98 | CCCNC(=O)CN(C)C1CCN(c2ccc(Cl)cc2)CC1 | -1.782
99 | CC(=O)N1CCC(c2nc3ccc(-c4ccnn4C)cn3n2)CC1.O=C(O)C(F)(F)F | 79.91
100 | O=C(CCn1cc(Cl)cn1)Nc1ncccn1 | -3.476
101 | O=C1CCC2(CCCN(C(=O)c3ccco3)CC2)N1 (centres undefined) | -12.15
102 | CCOC(=O)[C@]12CCCN(Cc3ccco3)C[C@H]1CN(CCN(C)C)C2.O=C(O)C(F)(F)F.O=C(O)C(F)(F)F.O=C(O)C(F)(F)F | 13.18
103 | CN1CCCC(C(=O)N2CCC(Oc3ncccn3)CC2)C1 (centres undefined) | 16.76
104 | CCC(=O)Nc1cccc(OCC(=O)N2C[C@H]3CC[C@H]2C3)c1 | 93.75
105 | COc1ncccc1CN1CCc2[nH]cnc2C1CCSC (centres undefined) | -5.01
106 | COc1ccccc1N1CCC(CNC(=O)CN2CSCC2=O)C1 (centres undefined) | -5.034
107 | Cl.O=C(CCc1cccc(C2CCNCC2)n1)N1CCCCC1 | 116.4
108 | COCC(=O)NCc1cccc(Br)c1 | -15.74
109 | Cc1cc(C(=O)NCc2ccccc2CN(C)Cc2ccco2)on1 | 21.5
